# Where a name gives a salt, the structure may show the parent alone. The full ranking holds about 7,300 compounds; the median of “AC50” is about 90,000 nM, and the lowest 2% start at about 20,000 nM. The list shows a part of the results.
# Test system: thyroid hormone receptor (endogenous TRα and TRβ)
# Set-up: species or system GH3-TRE-Luc (rat pituitary); GH3-TRE-Luc luciferase reporter transactivation, agonist mode, qHTS; RXR ligands can also activate indirectly
# Details: read-out: TR_LUC_GH3_Agonist_AC50, agonist mode, primary qHTS, 24 h
row,SMILES,AC50
1,C[C@]12CC[C@H]3C(=CCc4cc(O)ccc43)[C@@H]1CCC2=O [Equilin],3.41 µM
2,COc1ccc(OC)c(C(O)C(C)N)c1 (centres unmarked) [Methoxamine hydrochloride],32 µM
3,Cc1cc(NC(=O)C(=O)O)cc(C)c1Oc1ccc(O)c2c1CCC2 [CP-634384],0.00147 µM
4,CC1=C(/C=C/C(C)=C/C=C/C(C)=C\C(=O)O)C(C)(C)CCC1 [13-cis Retinoic acid],0.133 µM
5,CC1=C(/C=C/C(C)=C/C=C/C(C)=C/C(=O)O)C(C)(C)CCC1 [all trans-Retinoic acid],0.319 µM
6,CC1=C(/C=C/C(C)=C\C=C\C(C)=C\C(=O)O)C(C)(C)CCC1 [9-cis Retinoic acid],4.18 µM
7,NCC(=O)CCC(=O)O [Aminolevulinic acid hydrochloride],28.7 µM
8,CC(C)(C)CC(C)(C)c1ccc(O)c(Cc2ccc(Cl)cc2Cl)c1 [Clofoctol],1.37 µM
9,"O=C(O)Cc1cc(I)c(Oc2cc(I)c(O)c(I)c2)c(I)c1 [Tetrac, 3,3ʹ,5,5ʹ-tetraiodothyroacetic acid]",0.000927 µM
10,N[C@@H](Cc1cc(I)c(Oc2cc(I)c(O)c(I)c2)c(I)c1)C(=O)O [Levothyroxine],0.00789 µM
11,C[C@H](CCC(=O)NCC(=O)O)[C@H]1CC[C@H]2[C@@H]3[C@H](O)C[C@@H]4C[C@H](O)CC[C@]4(C)[C@H]3C[C@H](O)[C@]12C [glycocholic acid],51.8 µM

# Reference: PMC6792352, “Limited Chemical Structural Diversity Found to Modulate Thyroid Hormone Receptor in the Tox21 Chemical Library” (Environmental Health Perspectives, 2019)
